Experimental data published in ChEMBL document CHEMBL3988442, “University of Dundee, Small-Polar-MMV Screening Library” (2021).
The whole screen tested about 48,000 compounds, of which about 13,000 (27%) showed an effect of 50% or more. Some of the results follow.

tested on: Wolbachia pipientis; assay: Anti-Wolbachia Cell-Based Screen; type: functional; parameters: scale not given: in the data most compounds retested in dose-response had high values; details: 5 µM

Compound	Percent Effect
Cc1nn(C)c(C)c1C1CCCN1Cc1noc(C2CC2)n1 (stereo not given)	0.5745%
CC(=O)N1N=C(c2ccco2)OC1C(=O)NCC(C)C (stereo not given)	108.9%
CNC(=O)[C@H]1CC[C@@H]2[C@@H](CCN2CCOCc2ccccc2)O1.O=C(O)C(F)(F)F	2.484%
CC1(C)CN(C(=O)Nc2ccc(Cn3cccn3)cc2)CCO1	-0.352%
O=C1CC2(CCN(Cc3cccs3)C2)CN1c1cccc(F)c1 (stereo not given)	17.5%
CN(Cc1ccccc1)CC1CC2(CO1)CN(Cc1cnn(C)c1)C2 (stereo not given)	-2.148%
CSCC1CCCN(c2ncnc3oc(C)nc23)C1 (stereo not given)	100.1%
OC(CN1CCOCC1)CN1CCc2c(ncn2C2CC2)C1 (stereo not given)	4.204%
CCc1cc(N2CCC(NCCc3nc(C)c(C)s3)CC2)nc(C)n1	99.23%
CCN(C)S(=O)(=O)N1CCC(C(O)c2ccc(Cl)cc2)CC1 (stereo not given)	1.239%
CCN1C(=O)C2(CCOCC2)c2cc(NC(=O)c3ccco3)ccc21	4.939%
O=C(N1CCCC1)N1CCOCC2(CCN(Cc3cccs3)C2)C1.O=C(O)C(F)(F)F (stereo not given)	119.1%
Cc1ccc(C(=O)O)cc1NC(=O)C1CC=CC1	-2.837%
O=C(Nc1ccccc1)N1CCc2nc(C(=O)N3CCCC3)sc2CC1	124.8%
COCC1CN(C(=O)c2ccnnc2)Cc2ncnn2C1 (stereo not given)	0.09306%
CCOCCCn1c(NC(=O)c2scnc2C)nc2ccccc21	25.92%
CN(C)C(=O)COC[C@]12COC[C@H]1CN(Cc1ccoc1)C2	-6.231%
O=C(NCc1ccccc1)[C@@H]1Cc2[nH]cnc2CN1CC1CC1	2.59%
Cc1cnc(N2CCC3(CCCN(c4ccc(C)nn4)C3)C2)nc1 (stereo not given)	-1.521%
CC(C)[C@@H]1CN(c2ncc(F)cn2)C[C@H]1NS(=O)(=O)N(C)C	83.11%
CN(C)C(=O)CN1C(=O)CO[C@@H]2CN(c3ccccn3)C[C@H]21.O=C(O)C(F)(F)F	-2.034%
O=C(CCc1ccccc1)NCC1CCN(Cc2ccsc2)CC1	3.98%

Compound	Percent Effect
CC(=O)c1ccc(NC(=O)NC(C(=O)N(C)C)C(C)C)cc1 (stereo not given)	-8.422%
CC(C)NC(=O)[C@H]1C[C@@H]2[C@@H](C1)OCCN2Cc1cccs1.O=C(O)C(F)(F)F	-8.796%
CC(C)NCc1cc2n(n1)CCN(C1CCCCC1)C2	-9.171%
CC(CCc1cccn1C)NC(=O)Nc1cccn(C)c1=O (stereo not given)	-4.481%
OCCCN1CCCC1c1nc(Cc2ccc(F)cc2)no1 (stereo not given)	-4.354%
CCC(NC(=O)c1ccco1)c1nc(C(F)(F)F)cs1 (stereo not given)	-6.981%
Cn1ccc(C(=O)N2CCCC(c3cc4cccnc4c(O)n3)C2)n1 (stereo not given)	126.9%
CCN(Cc1cc(F)c(OC)c(Cl)c1)Cc1nc(COC)no1	-30.92%
Cc1cc(N2CCCN(c3ccnc(C)c3)CC2)ccn1	10.82%
Cc1nnc(NCc2ccc(Br)cc2)o1	-15.89%
O=C(NC1CC1)N1CCOCC2(CCN(Cc3cccs3)C2)C1.O=C(O)C(F)(F)F (stereo not given)	89.31%
CC(C)c1nccn1C1CCCN(C(=O)c2ccc3[nH]cnc3c2)C1 (stereo not given)	-5.197%
Cn1ccnc1CN1CCCC(CO)(CCc2ccccc2)C1 (stereo not given)	4.446%
Cc1nc(C)n(C2CCCN(C(=O)c3nc(C)n4ccccc34)C2)n1 (stereo not given)	-12.32%
COCC(=O)N1CCC2(CC1)COCCN2CCN(C)C.O=C(O)C(F)(F)F.O=C(O)C(F)(F)F	-13.01%
Cc1ccccc1-n1ncc(C(=O)N2CCCC2c2cnn(C)c2)c1C (stereo not given)	-2.042%
CC(=O)N1CCCC2(CCN(Cc3ccc(Cl)c(F)c3)C2)C1 (stereo not given)	9.026%
COC(C)C(=O)NS(=O)(=O)c1cccc2cc(C)cnc12 (stereo not given)	-12.97%
O=C(c1ccc(S(=O)(=O)NC2CCC2)cc1)N1CC[C@H]2CNC[C@H]21	-0.3981%
CCc1nnc(CN2CCN(C(C)=O)CC2)o1	-9.857%
COc1cccc(CCC(=O)N2CCCCC2Cn2cccn2)c1 (stereo not given)	-6.08%
COc1ccc2[nH]cc(CCNC(=O)C3CCCN(C(C)=O)C3)c2c1 (stereo not given)	94.67%

Compound	Percent Effect
NC(=O)C1CN(C(=O)Nc2ccccc2SC2CCCC2)CCO1 (stereo not given)	100%
CCOCCCNC(=O)c1cc(Br)c2c(c1)OCCO2	-17.45%
Cc1ccc(N2CCN(C(=O)COc3nccc(C)n3)CC2)nn1	-17.48%
Cc1noc(CN(C)C(=O)CCn2cnc3ccccc32)n1	-9.657%
N#Cc1ccc(N2CCCC2Cn2cncn2)nc1 (stereo not given)	6.543%
O=C(O)C(F)(F)F.c1cc(CN2CCC3(CCOCC3COCC3CC3)CC2)co1 (stereo not given)	-40.89%
COc1ccc(CN2CC3(CCNCC3)CCC2=O)c(F)c1F	-14.66%
O=C(O)C(F)(F)F.c1csc(CN2Cc3nccn3CC(Cn3cncn3)C2)n1 (stereo not given)	-6.751%
Cc1cccc(C(=O)NCc2ccccc2)n1	112.9%
Cc1cnc(N2CCc3c(CNc4ccnc(C)n4)cncc3C2)nc1.Cl	94.65%
COCCCN1CC2(CCCN(c3ncnc4[nH]ccc34)C2)CCC1=O (stereo not given)	0.6665%
CCOCc1ccccc1NC(=O)NCC(c1cnn(C)c1)N(C)C (stereo not given)	-8.458%
Cc1ccc(Oc2ncccc2CNC2CCOCC2)cn1	-4.901%
O[C@@H]1C[C@@H](c2nc(Cc3ccccc3)no2)N(Cc2ncc[nH]2)C1	0.9239%
F[C@@H]1CN(CC2CCCCC2)C[C@@H]1OCc1nc2ccccc2o1	-16.46%
CC1=N[C@@]2(CC[C@@H]3CN(Cc4ccccc4F)C[C@@H]32)C(=O)N1C	100.6%
CC(C)n1ccnc1C1CCN(C(=O)C2COc3ccccc3O2)CC1 (stereo not given)	-5.747%
CCOCCC(=O)Nc1cc(C)cnc1OC	1.473%
CC(C)c1ncc2c(n1)CN(Cc1cccc(OCC(N)=O)c1)CC2	-10.24%
COc1cccc(C(CO)NC(=O)Cc2cccc(C)c2)c1 (stereo not given)	-8.321%
COc1ccc(CNc2nncs2)cc1F	-12.2%
